PubChem BioAssay (Tox21)
Several values for one entry are separate records, joined by “and”; a condition that tells them apart may be missing. Equal values may be shown once. Activity calls are given as the source filed them. Unless noted, the call rests on the fitted dose curve; in most records, active means well fitted curve in the direction sought with a large enough effect in the repeat runs; inconclusive means weak or mixed curves; inactive means no such curve, though single readings can be large; an effect the other way counts as inactive or inconclusive. Positions of bridges follow the written chain, without caps; N, C: chain ends. Non-standard residues stand in square brackets, D forms with d. Residues, ends and D or L forms follow the SMILES beside them. *: point of attachment. X2 = CC[C@H](C)CCCCC(=O)*; Dab = NCC[C@H](N)C(=O)O

How the values were obtained:
[1] = qHTS assay for small molecules that induce genotoxicity in human embryonic kidney cells expressing luciferase-tagged ATAD5 (AID 651632); further: nearly all actives have a fitted effect of over 15% in size; further: potency means the concentration at half of the fitted maximal effect
In short: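 Reporter cells (HEK293T) express luciferase-tagged ATAD5, a protein that accumulates after DNA damage. Treat 16 hr at 37C/5% CO2, add Amplite, wait 30 min at RT, and read luminescence.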

[2] = qHTS assay for small molecule agonists of the p53 signaling pathway - cell viability (AID 651633; calls by dose curve; further: nearly all actives have a fitted effect of over 30% in size; further: potency means the concentration at half of the fitted maximal effect)
In short: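 p53RE-bla cells, seeded at 4,000 per well and rested 5 h at 37 C/5% CO2, received compounds in DMSO for 16 h at 37 C. CellTiter-Glo was then added, and luminescence was read after 30 min at room temperature to gauge cytotoxicity.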

[3] = qHTS assay for small molecules that induce genotoxicity in human embryonic kidney cells expressing luciferase-tagged ATAD5 - cell viability (AID 651634; calls by dose curve; further: nearly all actives have a fitted effect of over 25% in size; further: potency means the concentration at half of the fitted maximal effect)
In short: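 Seeding of 2,000 HEK293T ATAD5-luciferase cells per well preceded pin-tool compound transfer. Plates sat 15.5 hr at 37C under 5% CO2, then fluorescence was read after 30 min with CellTiter-Fluor.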

[4] = qHTS assay for small molecule disruptors of the mitochondrial membrane potential - cell viability (AID 720634; calls by dose curve; further: nearly all actives have a fitted effect of over 20% in size; further: potency means the concentration at half of the fitted maximal effect)
In short: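 Measuring cytotoxicity alongside mitochondrial potential, the screen quantified ATP by luminescence in HepG2 cells after 1 hr compound incubation and a 30 min room-temperature CellTiter-Glo step.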

[5] = qHTS assay for small molecule disruptors of the mitochondrial membrane potential (AID 720635); further: potency means the concentration at half of the fitted maximal effect
In short: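 HepG2 cells (2,000/well) attached overnight at 37C, then took compound for 1 hr at 37C, 5% CO2. Mito-MPS dye was added for 30 min; fluorescence was read at 490/535 nm (monomers) and 540/590 nm (aggregates).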

[6] = qHTS assay to test for compound auto fluorescence at 590 nm (red) in HepG2 cells (AID 720674)
In short: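 Rose Bengal sodium served as the red fluorophore standard. HepG2 monolayers (overnight attachment, MEM with 10% FBS) were exposed to test compounds for 1 hr at 37 C and read at Ex 540/Em 590 nm.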

[7] = qHTS assay to test for compound auto fluorescence at 535 nm (green) in HepG2 cells (AID 720675)
[8] = qHTS assay to test for compound auto fluorescence at 460 nm (blue) in HEK293 cells (AID 720678)
In short: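 Intrinsic compound fluorescence is recorded in live HEK293 cultures after overnight incubation at 37C, 5% CO2, using excitation 405 nm and emission 460 nm. Values are referenced to triamterene.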

[9] = qHTS assay to test for compound auto fluorescence at 590 nm (red) in HEK293 cells (AID 720679)
In short: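 Red autofluorescence, HEK293 cells: 2,000 cells/well; attach 4-5 hr 37C; add 23 nL cpd or DMSO; incubate o/n 37C 5% CO2; read Ex540/Em590; Rose Bengal sodium reference.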

[10] = qHTS assay to test for compound auto fluorescence at 535 nm (green) in HEK293 cells (AID 720680)
[11] = qHTS assay to test for compound auto fluorescence at 460 nm (blue) in HEK293 cell free culture (AID 720681)
In short: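 Test compounds were pinned into cell-free culture medium (DMEM with 10% FBS) and fluorescence was read directly at Ex/Em 405/460 nm. Signals were expressed as fluorescence equivalents of triamterene, with DMSO vehicle as control.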

[12] = qHTS assay to test for compound auto fluorescence at 535 nm (green) in HEK293 cell free culture (AID 720682)
In short: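 Green-label autofluorescence (485 nm excitation, 535 nm emission) measured on compound added to cell-free culture medium (DMEM, 10% FBS). Output is expressed relative to fluorescein.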

[13] = qHTS assay to test for compound auto fluorescence at 590 nm (red) in HEK293 cell free culture (AID 720683)
In short: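 Tox21 10K library compounds were pinned into cell-free DMEM with 10% FBS and fluorescence was read at excitation 540 nm. Activity is expressed as Rose Bengal sodium equivalency.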

[14] = qHTS assay to test for compound auto fluorescence at 590 nm (red) in HepG2 cell free culture (AID 720684)
In short: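 Measured in medium alone (MEM containing 10% FBS) following pintool addition of compound; emission at 590 nm with 540 nm excitation, referenced to Rose Bengal sodium.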

[15] = qHTS assay to test for compound auto fluorescence at 460 nm (blue) in HepG2 cell free culture (AID 720685)
In short: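 Compound (23 nL) or DMSO pinned into cell-free MEM with 10% FBS; blue fluorescence read at 405/460 nm excitation/emission, expressed as auto-fluorescence equivalency to triamterene.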

[16] = qHTS assay to test for compound auto fluorescence at 535 nm (green) in HepG2 cell free culture (AID 720686)
[17] = qHTS assay to test for compound auto fluorescence at 460 nm (blue) in HepG2 cells (AID 720687)
In short: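 Cells (2,000/well in MEM with 10% FBS) attached overnight at 37 C, then were exposed to compound or DMSO for 1 hr at 37 C, 5% CO2. Fluorescence read at Ex/Em 405/460 nm, expressed as triamterene-equivalent signal.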

[18] = qHTS assay for small molecule agonists of the p53 signaling pathway (AID 651631; calls by dose curve; further: nearly all actives have a fitted effect of over 15% in size)
In short: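 HCT-116 cells carrying a beta-lactamase reporter under p53 response elements were dosed with compound for 16 h at 37 °C. LiveBLAzer B/G FRET substrate was then added for 2 h at room temperature, and fluorescence intensity was read to detect pathway agonism.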

[19] = target: Glucocorticoid receptor (Homo sapiens) (UniProt P04150); experiment: qHTS assay to identify small molecule agonists of the glucocorticoid receptor (GR) signaling pathway (AID 720691; active means well fitted activation curve with a large enough effect in the signal ratio in the repeat runs, not every such curve was filed as active; inconclusive means weak or mixed curves, or effect the other way; inactive means no such curve, though single readings can be large or run the other way; the % refers to the signal ratio; further: potency means the concentration at half of the fitted maximal effect); conditions: GR-bla HeLa, beta-lactamase reporter ratio, 18 h; activation: at 62.4 µM (top of the series)
In short: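 Reporter read-out: fluorescence intensity following 2 h room-temperature LiveBLAzer B/G FRET substrate loading. Prior step: GR-bla HeLa cells held 4 h, then treated 18 h at 37 C.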

[20] = target: Glucocorticoid receptor (Homo sapiens) (UniProt P04150); experiment: qHTS assay to identify small molecule antagonists of the glucocorticoid receptor (GR) signaling pathway (AID 720692; active means well fitted inhibition curve with a large enough effect in the signal ratio in the repeat runs, not every such curve was filed as active; inconclusive means weak or mixed curves, or effect the other way; inactive means no such curve, though single readings can be large or run the other way; the % refers to the signal ratio; further: potency means the concentration at half of the fitted maximal effect)
In short: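 Dexamethasone (5 nM final) stimulated a stably integrated GRE-beta-lactamase reporter in HeLa cells during 18 h co-incubation with compounds; signal was quantified as fluorescence intensity of B/G FRET substrate after 2 h.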

Measured: Potency

Chain of Glucocorticoid receptor (Homo sapiens) (P04150 whole entry, looked up): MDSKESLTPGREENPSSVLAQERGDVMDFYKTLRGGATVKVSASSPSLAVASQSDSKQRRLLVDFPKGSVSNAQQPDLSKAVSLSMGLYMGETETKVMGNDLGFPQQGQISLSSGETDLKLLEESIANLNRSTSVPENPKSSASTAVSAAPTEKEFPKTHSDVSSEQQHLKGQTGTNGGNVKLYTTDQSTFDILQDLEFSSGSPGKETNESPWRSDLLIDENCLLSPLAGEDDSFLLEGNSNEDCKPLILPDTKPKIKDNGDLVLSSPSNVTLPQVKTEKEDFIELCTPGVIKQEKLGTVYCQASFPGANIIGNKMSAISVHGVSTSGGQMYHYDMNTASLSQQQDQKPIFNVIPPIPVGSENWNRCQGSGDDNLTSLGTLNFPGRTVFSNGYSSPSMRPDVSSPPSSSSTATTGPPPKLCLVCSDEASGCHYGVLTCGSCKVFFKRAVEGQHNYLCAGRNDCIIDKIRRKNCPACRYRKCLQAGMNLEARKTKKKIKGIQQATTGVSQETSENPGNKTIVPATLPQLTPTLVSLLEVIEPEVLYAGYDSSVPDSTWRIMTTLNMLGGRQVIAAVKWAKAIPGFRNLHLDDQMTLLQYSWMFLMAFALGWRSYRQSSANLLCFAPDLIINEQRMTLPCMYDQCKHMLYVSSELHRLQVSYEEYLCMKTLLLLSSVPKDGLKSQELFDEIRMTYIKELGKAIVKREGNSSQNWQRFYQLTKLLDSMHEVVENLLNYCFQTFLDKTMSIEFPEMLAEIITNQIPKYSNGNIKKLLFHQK

Cc1c(Cl)cccc1Nc1ncccc1C(=O)O
active: [5] 13.3 µM
not listed: [18] | [19] | [20]
inactive: all other assays above

Nc1ncnc(Nc2ccc(Cl)cc2)n1
not listed: [1] | [4] | [5]
inactive: all other assays above

CCCCCCCCCCCCCCCCSCC(COC)COP(=O)([O-])OCC[N+](C)(C)C (stereo unspecified)
active: [20] 23.9 µM
not listed: [1] | [5] | [6]
inactive: all other assays above

NC(Cc1ccccc1)C(=O)O (stereo unspecified)
not listed: [1] | [6] | [19] | [20]
inactive: all other assays above

CCCC1C(=O)N2C(N(C)C)=Nc3ccc(C)cc3N2C1=O (stereo unspecified)
not listed: [1] | [15]
inactive: all other assays above

CSc1nc2cc(Oc3cccc(Cl)c3Cl)c(Cl)cc2[nH]1
active: [2] 10.6 µM | [3] 29.8 µM | [4] 2.11 µM | [5] 1.68 µM
not listed: [18] | [19] | [20]
inactive: all other assays above

CN[C@@H]1[C@@H](O)[C@@H](O[C@@H]2[C@@H](O)[C@H](O[C@H]3O[C@H](CN)[C@@H](O)[C@H](O)[C@H]3O)[C@@H](N)C[C@H]2NC(=O)C(O)CN)OC[C@]1(C)O (stereo partly specified)
active: [19] 6.01 µM
not listed: [1] | [13] | [20]
inactive: all other assays above

O=[N+]([O-])c1c(Cl)cccc1-c1c[nH]cc1Cl
active: [2] 33.5 µM | [4] 10.6 µM | [5] 2.98 µM | [20] 21.3 µM
not listed: [18]
inactive: all other assays above

CC[C@H](C)CCCCC(=O)N[C@@H](CCN)C(=O)N[C@H](C(=O)N[C@@H](CCN)C(=O)N[C@H]1CCNC(=O)[C@H]([C@@H](C)O)NC(=O)[C@H](CCN)NC(=O)[C@H](CCN)NC(=O)[C@H](CC(C)C)NC(=O)[C@@H](CC(C)C)NC(=O)[C@H](CCN)NC1=O)[C@@H](C)O (X2-[Dab]T[Dab][Dab][Dab][dL]L[Dab][Dab]T; lactam 4-C)
not listed: [18] | [20]
inactive: all other assays above

COc1ccc(CC2c3cc(OC)c(OC)cc3CC[N+]2(C)CCC(=O)OCCCCCOC(=O)CC[N+]2(C)CCc3cc(OC)c(OC)cc3C2Cc2ccc(OC)c(OC)c2)cc1OC (stereo unspecified)
active: [19] 1.29 µM [inconclusive]
not listed: [18] | [20]
inactive: all other assays above

CCCCCCCCCCCCCCCC(=O)OCC(COC(=O)CCCCCCCCCCCCCCC)OC(=O)CCCCCCCCCCCCCCC
not listed: [18]
inactive: all other assays above

O=C(OC[C@H]1O[C@](O)(COC(=O)c2cccnc2)[C@@H](OC(=O)c2cccnc2)[C@@H]1OC(=O)c1cccnc1)c1cccnc1
not listed: [18]
inactive: all other assays above

CC(=O)N[C@@H]([C@@H](O)[C@H](O)[C@H](O)CO)[C@@H](O)CC(=O)C(=O)O
not listed: [18]
inactive: all other assays above

CC(=O)Nc1c(I)c(C(=O)N[C@H]2C(O)O[C@H](CO)[C@@H](O)[C@@H]2O)c(I)c(N(C)C(C)=O)c1I (stereo partly specified)
not listed: [18] | [20]
inactive: all other assays above

c1ccc2cc(C3=NCCN3)ccc2c1
not listed: [18] | [20]
inactive: all other assays above

CC(=O)O[C@H]1CC[C@@]2(C)C(=CC[C@H]3[C@@H]4CC[C@H](C(C)=O)[C@@]4(C)CC[C@@H]32)C1
not listed: [18] | [20]
inactive: all other assays above

CN(C)C(=O)CCSC(SCCC(=O)O)c1cccc(/C=C/c2ccc3ccc(Cl)cc3n2)c1 (stereo unspecified)
active: [1] 4.73 µM | [2] 29.8 µM | [3] 23.7 µM | [4] 29.8 µM | [5] 24.8 µM | [20] 8.49 µM
not listed: [18]
inactive: all other assays above

CO/N=C(\C(=O)N[C@@H]1C(=O)N2C(C(=O)O)=CCS[C@H]12)c1csc(N)n1
not listed: [18] | [20]
inactive: all other assays above

CC[C@H](C)CCCCC(=O)N[C@@H](CCN)C(=O)N[C@H](C(=O)N[C@@H](CCN)C(=O)N[C@H]1CCNC(=O)[C@@H]([C@H](C)O)NC(=O)[C@H](CCN)NC(=O)[C@H](CCN)NC(=O)[C@H](CC(C)C)NC(=O)[C@@H](CC(C)C)NC(=O)[C@H](CCN)NC1=O)[C@@H](C)O (X2-[Dab]T[Dab][Dab][Dab][dL]L[Dab][Dab][dT]; lactam 4-C)
not listed: [18]
inactive: all other assays above

C[C@H](CSC(=O)c1ccccc1)C(=O)N1C[C@@H](Sc2ccccc2)C[C@H]1C(=O)O
not listed: [18] | [20]
inactive: all other assays above

CCCCCCCCCCCCCCCC(=O)OC[C@@H](O)[C@H]1OC[C@H](O)[C@H]1O
not listed: [18] | [20]
inactive: all other assays above

CC1=C(/C=C/C(C)=C/C=C/C(C)=C/C(=O)Oc2c(C)c(C)c3c(c2C)CC[C@@](C)(CCC[C@H](C)CCC[C@H](C)CCCC(C)C)O3)C(C)(C)CCC1
not listed: [18] | [20]
inactive: all other assays above

CCC(C)[C@H]1O[C@]2(C=C[C@@H]1C)C[C@@H]1C[C@@H](C/C=C(\C)[C@@H](O[C@H]3C[C@H](OC)[C@@H](O[C@H]4C[C@H](OC)[C@H](NC(C)=O)[C@H](C)O4)[C@H](C)O3)[C@@H](C)/C=C/C=C3\CO[C@@H]4[C@H](O)C(C)=C[C@@H](C(=O)O1)[C@]34O)O2 (stereo partly specified)
active: [2] 2.98 µM and 11.9 µM | [3] 6.68 µM and 10.6 µM | [5] 3.76 µM and 11.9 µM
not listed: [18] | [20]
inactive: all other assays above

CCCCCC(O)/C=C/C=O (stereo unspecified)
not listed: [18]
inactive: all other assays above

CC[C@H](C)[C@@H]1NC(=O)[C@H](Cc2ccc(O)cc2)NC(=O)[C@@H](N)CSSC[C@@H](C(=O)N2CCC[C@H]2C(=O)N[C@@H](CC(C)C)C(=O)NCC(N)=O)NC(=O)[C@H](CC(N)=O)NC(=O)[C@H](CCC(N)=O)NC1=O
not listed: [18]
inactive: all other assays above
